Counter-ions that a name gives are not always drawn.
Columns and labels:
Assay in all cases: Euclidean distance of Cell Painting phenotypic profile (signed KS, 77 features) to DMSO centroid (dimensionless distance); 5 or 10 uM (library dependent); higher = stronger phenotypic change vs DMSO (phenoactivity)
Settings in all cases: 48 h
[1] = system: 786-O
How it was run: (§1)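 Library compounds were applied at 10 or 5 uM, depending on the library, with 0.1% DMSO final, for 48 h to five cancer lines and a healthy fibroblast line. After staining, cells were imaged confocally at 20X across 9 fields per well, and Harmony extracted 77 features, each scored as a signed Kolmogorov-Smirnov statistic against vehicle wells on the same plate. Phenoactivity is the Euclidean distance between each profile and the median vehicle profile, with profiles first plate-position corrected, correlation-weighted and averaged over replicates at the top dose.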

[2] = system: A549
How it was run: as §1

[3] = system: DU145
How it was run: as §1

[4] = system: FB
How it was run: as §1

[5] = system: HEPG2
How it was run: as §1

[6] = system: OVCAR4
How it was run: as §1

Compound | Euclidean distance [1] | Euclidean distance [2] | Euclidean distance [3] | Euclidean distance [4] | Euclidean distance [5] | Euclidean distance [6]
COc1ccc(/C=C/C(=O)Nc2ccccc2C(=O)O)cc1OC [Trans-Tranilast] | 1.43 | 0.649 | 0.604 | 1.18 | 0.865 | 0.917
Cc1c(NC(=O)OC[C@@H]2COCCN2)cn2ncnc(Nc3ccc4c(cnn4Cc4cccc(F)c4)c3)c12 | 2.06 | 1.47 | 1.13 | 1.52 | 1.28 | 0.963
O=C(Cn1cnnn1)N[C@@H]1C(=O)N2C(C(=O)O)=C(CSc3nncs3)CS[C@H]12 [Ceftezole sodium] | 0.633 | 1.39 | 1.36 | 0.846 | 0.929 | 0.929
C[C@@H](OC[C@@]1(c2ccccc2)CC[C@]2(CCC(=O)N2)CN1)c1cc(C(F)(F)F)cc(C(F)(F)F)c1 [Rolapitant] | 1.23 | 1.85 | 1.34 | 1.17 | 1.3 | 1.41
C=CC(=O)Nc1ccc2ncnc(Nc3ccc(OCc4cccc(F)c4)c(Cl)c3)c2c1 | 2.14 | 1.92 | 1.99 | 2.48 | 1.03 | 3.41
OCc1cc(C(O)CNCCCCCCOCCCCc2ccccc2)ccc1O (stereo not drawn) [Salmeterol] | 1.56 | 1.95 | 1.51 | 1.75 | 2.13 | 1.77
NNc1nncc2ccccc12 [Hydralazine HCl] | 1.33 | 1.23 | 0.857 | 1.33 | 0.411 | 0.975
CC(C(O)c1ccc(O)cc1)N1CCC(Cc2ccccc2)CC1 (stereo not drawn) [Ifenprodil Tartrate] | 0.976 | 0.88 | 0.955 | 1.22 | 0.958 | 0.965
CCn1cc(C(=O)O)c(=O)c2cc(F)c(N3CCN(C)CC3)cc21 [Pefloxacin Mesylate] | 1.56 | 0.826 | 0.983 | 1.04 | 1.02 | 1.3
CC(C)(CCCCCC(O)CCCCCC(C)(C)C(=O)O)C(=O)O | 0.76 | 0.809 | 0.925 | 0.851 | 0.375 | 1.06
Cc1ncc(C[n+]2csc(CCO)c2C)c(N)n1 [Thiamine HCl (Vitamin B1)] | 1.43 | 0.642 | 0.753 | 0.562 | 1.12 | 1.21
COc1nccnc1NS(=O)(=O)c1ccc(N)cc1 [Sulfalene(SMPZ)] | 0.789 | 1.44 | 1.18 | 1.41 | 0.406 | 0.917
O=S(=O)(c1ccccc1)c1cnc2c(N3CCNCC3)cccc2c1 | 0.96 | 0.917 | 0.761 | 0.827 | 1.94 | 0.986
COc1cc(O)c(C(=O)Nc2nc(C(=O)NCCN(C(C)C)C(C)C)cs2)cc1OC [Acotiamide] | 1.22 | 0.413 | 0.881 | 0.785 | 0.356 | 0.831
NC[C@H]1O[C@H](O[C@H]2[C@H](O)[C@@H](O[C@H]3O[C@H](CO)[C@@H](O)[C@H](N)[C@H]3O)[C@H](N)C[C@@H]2N)[C@H](N)C[C@@H]1O [Tobramycin] | 0.897 | 1.31 | 1.34 | 0.987 | 0.563 | 1.4
O=C(Nc1cccnc1)N1CCC(Cc2cccc(Oc3ccc(C(F)(F)F)cn3)c2)CC1 | 0.844 | 1.34 | 0.774 | 0.825 | 1.94 | 0.736
O=C(/C=C/c1ccc(CN(CCO)CCc2c[nH]c3ccccc23)cc1)NO [LAQ824 (Dacinostat)] | 2.61 | 4.89 | 4.56 | 3.59 | 4.12 | 3.09
NCC(=O)O [Glycine] | 1.61 | 0.971 | 0.929 | 1 | 0.776 | 1.93
COc1cc2c(Oc3ccc4[nH]c(C)cc4c3F)ncnc2cc1OCCCN1CCCC1 [Cediranib (AZD2171)] | 4.22 | 4.27 | 3.51 | 4.47 | 3.58 | 4.53
CC1(C)CCC(C)(C)c2cc(NC(=O)c3ccc(C(=O)O)cc3)ccc21 [Tamibarotene] | 1.13 | 1.55 | 1.77 | 3 | 0.884 | 1.24
COc1ccccc1N1CCN(CCCNc2cc(=O)n(C)c(=O)n2C)CC1 [Urapidil HCl] | 1.39 | 0.9 | 0.94 | 0.778 | 0.34 | 0.898
CN1C(=O)C(Cc2c[nH]c3ccccc23)NC1=S (stereo not drawn) [Necrostatin-1] | 1.05 | 1.61 | 1.1 | 0.994 | 0.953 | 1.55
COc1ccc(NS(=O)(=O)c2ccc(N)cc2)nn1 [Sulfamethoxypyridazine] | 0.978 | 0.771 | 1.02 | 1.64 | 0.55 | 1.05

Source: the supplement of paper PMC10127200
